# From PubChem BioAssay AID1014 (NMMLSC, 2008)
# Activity calls are given as the source filed them. Cut-off read from the data, not from the text of the source: active = inhibition of mean fluorescence above about 33%; inactive = the rest.
# Experiment: quorum sensing inhibitors in bacterial reporter, SAR follow-up, flow cytometry, SAR analogs (AID 1014);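 note: Staphylococcus aureus RN6390 with RNAIII-GFP reporter stimulated by AIP; bacteria incubated with compound for 3 hours at 37 °C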
# Settings: at 20 µM, stronger effect = higher value; inhibition of percent positive cells: flow cytometry fluorescence, measured here: percent reporter-positive cells
Structure (SMILES),inhibition of mean fluorescence,inhibition of percent positive cells
CC1CCN(C(=O)c2oc3ccccc3c2NC(=O)c2ccc3c(c2)OCO3)CC1,25.2% (inactive),-0.2%
CC(C)c1ccc(NC(=O)C(c2cc3c(cc2[N+](=O)[O-])OCO3)N2CCC(Cc3ccccc3)CC2)cc1 (centres undefined),-12% (inactive),-0.4%
COc1ccc(C(=O)NCC(c2cccnc2)N2CCN(c3ccc(F)cc3)CC2)cc1OC (centres undefined),3.4% (inactive),0%
NC1=NC(=O)CC(C(=O)Nc2ccccc2)S1 (centres undefined),-19.2% (inactive),-0.6%
O=C(Nc1ccc2c(c1)OCCO2)N1CCCC(CN2CCc3ccccc3C2)C1 (centres undefined),-1.4% (inactive),0.1%
CN(C)c1ccc(Nc2c(C(=O)O)cc([N+](=O)[O-])cc2[N+](=O)[O-])cc1,10.4% (inactive),5.2%
CC1CCN(C(C(=O)Nc2ccc3c(c2)OCO3)c2ccccc2)CC1 (centres undefined),32.4% (active),-0.7%
COc1ccc(C(=O)NCC(c2cccnc2)N2CCN(c3ccc(F)cc3)CC2)cc1 (centres undefined),-13.4% (inactive),-0.3%
COc1ccccc1N1CCN(C(CNC(=O)c2ccc(F)cc2)c2cccnc2)CC1 (centres undefined),6.4% (inactive),-1.7%
CCc1ccc(Nc2nc3c(S(=O)(=O)c4ccc(C)cc4)nnn3c3ccccc23)cc1,19.1% (inactive),-1.1%
Cc1ccc(Nc2c(F)c(F)c(F)c(F)c2C(=O)O)c(C)c1,4.2% (inactive),-2.3%
O=C(NCC(c1cccnc1)N1CCc2ccccc21)c1cccc(Br)c1 (centres undefined),29.6% (inactive),0.1%
O=C(Nc1ccc2c(c1)OCO2)C(c1ccc(Cl)cc1)N1CCC2(CC1)OCCO2 (centres undefined),-0.5% (inactive),-0.8%
O=C(O)c1ccccc1NC(c1ccccc1)c1ccc(Cl)cc1 (centres undefined),59.8% (active),0.2%
CCc1ccc(S(=O)(=O)c2n[nH]n3c2nc(=O)c2ccccc23)cc1,87.7% (active),53.5%
O=C(NCC(c1cccnc1)N1CCc2ccccc21)c1ccc(F)c(F)c1 (centres undefined),19.9% (inactive),-0.3%

Structure (SMILES),inhibition of mean fluorescence,inhibition of percent positive cells
CCc1ccc(Nc2nc3c(S(=O)(=O)c4ccc(C(C)(C)C)cc4)nnn3c3ccccc23)cc1,3.7% (inactive),-0.1%
O=C(NC1CCCCC1)C(c1cc2c(cc1[N+](=O)[O-])OCO2)N1CCCCC1 (centres undefined),12% (inactive),-0.2%
CC1CCCN(C(C(=O)Nc2ccc3c(c2)OCO3)c2ccccc2)C1 (centres undefined),81.5% (active),81.9%
COc1cccc(Nc2c(F)c(F)c(F)c(F)c2C(=O)O)c1,-12.9% (inactive),-0.2%
Cc1ccc(Nc2c(C(=O)O)cc([N+](=O)[O-])cc2[N+](=O)[O-])cc1Cl,-19.5% (inactive),-0.4%
O=C(NCCN1CCN(c2ccccc2)CC1)c1cccc(Cl)c1,-5.6% (inactive),0%
CC1CCCN(CCC(=O)Nc2ccc3c(c2)OCO3)C1 (centres undefined),-15.3% (inactive),-1.5%
O=C(NC1CCCC1)C(c1cc2c(cc1[N+](=O)[O-])OCO2)N1CCN(c2ccccc2)CC1 (centres undefined),-13.2% (inactive),-1.6%
CCc1c(C(=O)c2ccc(C)cc2)oc2ccc3c(C)cc(=O)oc3c12,10.8% (inactive),-0.1%
CCOC(=O)c1cnc2ccc(OC(F)(F)F)cc2c1Nc1ccccc1C(=O)O,22.4% (inactive),0.6%
Cc1oc2ccc(O)cc2c1C(=O)O,-20.2% (inactive),-0.5%
Cc1ccc(C)c(S(=O)(=O)c2n[nH]n3c2nc(=O)c2sccc23)c1,35.2% (active),0%
Cc1[nH]nc(Nc2ccccc2C(=O)O)c1[N+](=O)[O-],0.1% (inactive),0.2%
O=C(Nc1ccc2c(c1)OCO2)C1CCN(Cc2cnn(-c3ccccc3)c2-n2cccc2)CC1,-33.1% (inactive),-0.6%
O=C(O)c1ccccc1Nc1ccnc(N2CCOCC2)n1,5.6% (inactive),0%
Cc1ccc(Nc2nc3c(S(=O)(=O)c4ccccc4)nnn3c3ccccc23)cc1,-19% (inactive),0.4%
